HIF-2a inh: inhibitors of HIF-2a; 786-0 RCC cells HIF-2a reporter, luciferase luminescence, overnight; inhibition, % at 18.8 µM; 360,000 tested, 0.72% active; AID 624352;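 active means inhibition of the luminescence signal of 40% or more relative to plate controls, in a single-dose primary screen at 18.75 µM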
TWEAK Fn14 block: blocks TWEAK-Fn14 interaction in a reporter cell assay. TWEAK-stimulated Fn14 reporter cells, luciferase luminescence, 8 h. 360,000 tested, 2% active. AID 1159606. inhibition, % at 10 µM; in the data active means inhibition above about 50%
Peg3 prom inh-1: inhibitors of Peg3 promoter; HeLa PEG-Prom luciferase reporter, luminescence, overnight; inhibition, % at 20 µM; 360,000 tested, 1.7% active; AID 588405;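 active means inhibition of at least 50% at 20 µM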
TROY NFkB inh: inhibitors of TROY-dependent NF-kB signaling; inhibition, % at 10 µM; Q293 LMP1-TROYcd NF-kB luciferase reporter, 4 h; 360,000 tested, 0.98% active;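 active means compounds whose plate-normalised and pattern-corrected inhibition of the luciferase reporter signal at the single screening dose is 50% or more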
CF NFkB inh: blocks PAF-induced NF-kB reporter in cystic fibrosis cells | KKLEB NF-kB-GFP reporter, GFP fluorescence overnight | inhibition, % at 5 µM | 360,000 tested, 0.86% active | AID 588850;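 active means at least 50% inhibition at 5 µM, scaled per plate between neutral and stimulator controls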;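 further: PAF is a Pseudomonas aeruginosa culture filtrate used as stimulus; plate controls were PAF-stimulated DMSO wells for no effect and unstimulated DMSO wells for full effect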
KKLEB cytotox: CF airway cell cytotoxicity counter-screen; activity change (cytotoxicity), % at 5 µM; AID 602141; 360,000 tested, 0.36% active; KKLEB CF airway cells viability, ATPlite luminescence, overnight; active compounds read low; cells stimulated with P. aeruginosa culture filtrate;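 active means corrected activity change at or below -50% at 5 µM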
Peg3 prom inh-2: Peg3 promoter inhibition confirmation; HeLa PEG-Prom luciferase reporter, luminescence, overnight; AID 602417; shares compounds with Peg3 prom inh-1; inhibition, % at 20 µM; 1,300 tested, 84% active;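 active means at 20 µM dose, 40% or more inhibition averaged across four replicates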
Active calls of the source: *; . = no result given. Hits are enriched below; roughly 4% of the tested compounds scored in any of these assays.

SMILES | HIF-2a inh | TWEAK Fn14 block | Peg3 prom inh-1 | TROY NFkB inh | CF NFkB inh | KKLEB cytotox | Peg3 prom inh-2
COc1ccccc1-c1nnc2sc(C3CCCCC3)nn12 | -3.2 | -27.8 | 7.5 | -0.5 | 3.0 | 4.6 | .
COc1ccc2nc(NC(=O)c3ccccc3C(=O)O)sc2c1 | 0.4 | 6.0 | -12.3 | -15.2 | -19.7 | 6.4 | .
COc1cc(C=NO)nc(-c2ccccn2)c1 | 1.7 | 0.0 | 52.2* | 10.4 | 18.0 | -16.4 | 64.6*
CCOc1ccc(-n2c(C)c(C(=O)O)c3cc(OC)ccc32)cc1 | 2.8 | 40.1 | -4.1 | -15.3 | 35.6 | 2.4 | .
C=C(C)Cn1c(SCC(=O)N/N=C/c2c(O)ccc3ccccc23)nc2ccccc2c1=O | 19.3 | 28.5 | 60.9* | 25.3 | 11.5 | -18.1 | 63.9*
O=C(CCCN1C(=O)/C(=C\c2cccs2)SC1=S)Nc1ccccn1 | 29.8 | 3.4 | 0.5 | -13.0 | 11.1 | -6.9 | .
CNCC[C@H](Oc1cccc2ccccc12)c1cccs1 | -3.3 | -23.7 | 90.3* | 4.5 | 47.1 | -14.4 | 91.6*
CN(C)CC1CCC/C(=C/c2ccc(Cl)cc2)C1=O (configuration not stated) | 0.6 | 3.4 | 96.1* | -15.3 | -14.5 | 9.5 | 97.8*
CC(C)c1ccc(-c2nc3ccccc3s2)cc1 | 77.3* | 106.8* | 72.1* | 95.6* | 21.0 | -79.1* | 83.1*
NS(=O)(=O)c1ccc(CCNC(=O)c2ccncc2)cc1 | -3.6 | 18.0 | 0.4 | -6.6 | -18.5 | -0.7 | .
CCCc1nn(C)c(C(=O)Nc2ccc(C)c(C)c2)c1Cl | -253.1 | -29.9 | -230.4 | -13.0 | 1.1 | 12.1 | .
CCC/C(O)=N\S(=O)(=O)c1ccc(N=NN(C)C)cc1 | 4.5 | -1.1 | 9.8 | -7.7 | -9.8 | 0.1 | .
CN1C/C(=C/c2cccnc2)C(=O)/C(=C/c2cccnc2)C1 | 33.2 | 64.8* | 87.1* | 8.1 | 57.4* | 1.4 | 1.6
Cc1cc(NC(=O)c2cncc(Br)c2)ccc1NC(=O)c1cc2ccccc2o1 | 18.6 | -24.3 | 85.2* | 31.2 | -2.6 | -5.5 | 35.1
CCOC(=O)CN(C(=O)CSc1nnc2c(n1)[nH]c1ccc(F)cc12)c1ccccc1 | 15.9 | 17.9 | 56.3* | 17.9 | 5.0 | -4.9 | 49.0*
CN(C)C=C1C(=O)c2ccccc2C1=O | -15.7 | 9.6 | -3.0 | 7.9 | 4.3 | -5.8 | .
Cc1ccc(OCC(=O)N(Cc2ccco2)c2c(N)n(Cc3ccccc3)c(=O)[nH]c2=O)cc1C | 11.4 | 9.2 | 9.5 | -12.2 | -3.5 | 10.9 | .
COc1ccc(NC(=S)N2CCN(c3ncccn3)CC2)cc1 | 8.6 | -2.6 | 7.2 | -13.6 | -11.0 | 7.7 | .
C[C@@H]1[C@H]2[C@@H]3CC[C@@H](C3)[C@H]2CN[C@H]1c1cn(Cc2ccccc2)c2ccccc12 | -6.6 | 17.9 | 70.5* | 12.5 | 6.5 | -5.0 | 53.9*
O=C(N=Nc1c(O)[nH]c2ccc([N+](=O)[O-])cc12)c1ccccc1Cl | -81.9 | -16.4 | -43.1 | -20.5 | -37.6 | -3.1 | .
Cc1ccsc1/C=N/Nc1cccc(C(=O)O)c1 | 85.5* | 31.7 | 85.9* | -67.4 | -23.8 | 6.2 | 73.7*
CC(=O)N1CCN(Cc2nc3cc(NC(=O)c4ccccc4Cl)ccc3n2C)CC1 | 10.3 | 13.2 | 5.0 | -9.3 | -14.6 | 11.0 | .
Cc1ccc(NS(=O)(=O)c2c(C)[nH]c(=O)[nH]c2=O)cc1F | 7.4 | -9.0 | 9.3 | -15.8 | 25.0 | -4.5 | .
O=C1/C(=C\c2cccc(O)c2O)SC(=S)N1Cc1ccccc1 | 2.5 | 33.3 | 65.8* | 16.0 | -17.8 | 1.6 | 61.5*
Cc1ccc(C2=NC(=O)/C(=C/c3cc(O)c(O)c(Br)c3)S2)cc1 | 13.3 | 31.3 | 67.4* | 9.1 | -7.4 | -6.2 | 67.0*
SMILES | HIF-2a inh | TWEAK Fn14 block | Peg3 prom inh-1 | TROY NFkB inh | CF NFkB inh | KKLEB cytotox | Peg3 prom inh-2
C[C@H](CO)N1C[C@H](C)[C@@H](CN(C)S(=O)(=O)c2ccccc2)Oc2c(NC(=O)Nc3ccc(C(F)(F)F)cc3)cccc2C1=O | -13.1 | 8.4 | 23.1 | 33.8 | -16.4 | -10.9 | .
CC(/C=N\Nc1nnc2c(n1)[nH]c1c(C)cccc12)=C\c1ccco1 | -98.0 | -39.6 | 64.8* | 16.5 | 19.0 | -36.0 | 14.3
CC(=O)c1ccc(N2CCN(C(=O)Nc3cccc(F)c3)CC2)cc1 | -9.0 | 11.8 | -18.6 | -11.2 | -7.8 | 2.8 | .
Oc1ccccc1-c1cc(-c2cccc(F)c2)n[nH]1 | -240.5 | 9.5 | -271.6 | -47.3 | -28.3 | 10.5 | .
CC(=O)n1cc(N(C(=O)CCl)c2ccc([N+](=O)[O-])cc2)c2ccccc21 | 30.5 | 37.0 | 89.7* | 4.9 | 80.5* | -82.9* | 98.6*
Nc1cccc(-c2nc3ncccc3o2)c1 | -132.0 | -15.8 | -68.4 | -4.4 | -25.9 | 16.1 | .
COc1ccc(C2NCCc3c2[nH]c2ccccc32)cc1COc1ccc(F)cc1 (configuration not stated) | 6.6 | -15.4 | 96.7* | -9.9 | 33.4 | -27.7 | 98.0*
CCOC1=C2CN(S(=O)(=O)c3ccc(C)cc3)C(c3ccc(CC)cc3)CC2N(S(=O)(=O)c2ccc(C)cc2)C(c2ccc(CC)cc2)C1 (configuration not stated) | 1.2 | . | . | . | . | . | .
CCCN(CCC)CCCNC(=S)Nc1ccc2nc(N3CCCC3)cc(C)c2c1 | 21.1 | -40.3 | 50.9* | -6.8 | 8.2 | -22.9 | 71.4*
CC1CCCCN1CCNC(=O)c1ccc2c(=O)n(Cc3ccc(Cl)cc3)c(=S)[nH]c2c1 (configuration not stated) | 1.7 | -40.7 | 101.7* | -44.7 | -4.4 | -11.6 | 97.6*
COC(=O)CSc1nc(N)c(C#N)c(C(C)C)c1C#N | 17.0 | -2.4 | 2.7 | -2.6 | 2.2 | -10.9 | .
CCCOC(=O)c1cccc(Nc2nc(-c3cccnc3)nc3ccccc23)c1 | 21.0 | 56.8* | 96.2* | 24.3 | 0.0 | -22.1 | 94.8*
CS(=O)(=O)c1sc(C#N)c2c1C(=O)CC(c1ccccc1)C2 (configuration not stated) | 95.3* | 64.3* | 98.2* | 80.0* | 81.4* | -38.2 | 96.6*
O=C(C1CCN(c2ncnc3c2nc2n3CCCCC2)CC1)N1CCN(c2ccccc2F)CC1 | 30.0 | -5.4 | 19.9 | 9.4 | -24.1 | -4.8 | .
CCC(C)NCCOCCOc1ccc(Cl)c2ccccc12 (configuration not stated) | 10.5 | -34.7 | 102.0* | -50.8 | 28.8 | -32.5 | 98.4*
Cc1cc(C=C2C(=O)c3ccccc3C2=O)c(C)n1-c1ccccc1 | 55.8* | 89.0* | 69.1* | 30.7 | -24.3 | -10.2 | 64.8*
